# Reference: PubChem BioAssay (NCI)
# Compounds without any hit were thinned out: in the full panel of roughly 83,000, 20% have a hit.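 Results are percent growth after 48 hours of single-concentration exposure. 100 means growth as in untreated cells, lower positive values show inhibition; negative values down to -100 show cell death.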 Values without a mark were called inactive. The source made the active and inactive calls. How the source made its calls: active means growth percent below 10; inactive means the rest.
# Key:
# Test in all cases: NCI-60 one-dose screen, 48 h (100 = growth as untreated, 0 = no growth, -100 = all killed)
# Details in all cases: 10 µM unless noted
# SK-MEL-2 melanoma = system: SK-MEL-2 melanoma
# EKVX NSCLC = system: EKVX NSCLC
# SN12C renal = system: SN12C renal
# UO-31 renal = system: UO-31 renal
# TK-10 renal = system: TK-10 renal
# ACHN renal = system: ACHN renal
# CAKI-1 renal = system: CAKI-1 renal
# A498 renal = system: A498 renal
# CCRF-CEM leukemia = system: CCRF-CEM leukemia
# MOLT-4 leukemia = system: MOLT-4 leukemia
# RPMI-8226 leukemia = system: RPMI-8226 leukemia
# OVCAR-8 ovarian = system: OVCAR-8 ovarian
# OVCAR-5 ovarian = system: OVCAR-5 ovarian
# OVCAR-4 ovarian = system: OVCAR-4 ovarian
# SK-OV-3 ovarian = system: SK-OV-3 ovarian
# IGROV1 ovarian = system: IGROV1 ovarian
# OVCAR-3 ovarian = system: OVCAR-3 ovarian
# HS 578T breast = system: HS 578T breast
# NCI/ADR-RES ovarian = system: NCI/ADR-RES ovarian
Compound,growth (SK-MEL-2 melanoma),growth (EKVX NSCLC),growth (SN12C renal),growth (UO-31 renal),growth (TK-10 renal),growth (ACHN renal),growth (CAKI-1 renal),growth (A498 renal),growth (CCRF-CEM leukemia),growth (MOLT-4 leukemia),growth (RPMI-8226 leukemia),growth (OVCAR-8 ovarian),growth (OVCAR-5 ovarian),growth (OVCAR-4 ovarian),growth (SK-OV-3 ovarian),growth (IGROV1 ovarian),growth (OVCAR-3 ovarian),growth (HS 578T breast),growth (NCI/ADR-RES ovarian)
C=CC(=O)Nc1cccc(C)c1Nc1cc(-c2cccnc2Cc2c(C)c(OC)cc(OC)c2C)ncn1,-29% (active),82.1%,30.1%,51%,-8.59% (active),29.7%,36.4%,-4.92% (active),-0.444% (active),-7.26% (active),-24.1% (active),3.17% (active),57.5%,41.9%,28.7%,42.6%,0.807% (active),29.6%,35.3%
C=C1C(=O)O[C@H]2[C@H]1CC/C(COC(=O)/C=C/C(=O)NCc1ccc(Cn3c(=O)sn(-c4ccccc4)c3=O)cc1)=C\CC[C@@]1(C)O[C@@H]21,-13.6% (active),52.3%,-43.7% (active),17.9%,-38.6% (active),-47.3% (active),35.5%,97.1%,-30.6% (active),-27.7% (active),-32.6% (active),-0.571% (active),35.4%,25.7%,75.8%,-25.5% (active),-77.5% (active),77.8%,94.1%
O=S(=O)(NCCNc1cc(-c2c(-c3cccc(O)c3)nc3sccn23)ccn1)c1ccc(Br)cc1,79.5%,56.8%,45.3%,-1.33% (active),83.2%,56.7%,39%,51.1%,39.9%,32.9%,38.1%,47.5%,109%,43.1%,73.7%,47.4%,60.3%,59.1%,80.4%
Cc1nc(-c2ccccc2)cc2c(O)c(C(=O)N/N=C/c3ccc(N(C)C)cc3)[nH]c(=O)c12,99.7%,82.5%,82%,84.2%,88.8%,67.5%,99.4%,93.9%,96.7%,22.9%,-11.6% (active),67.3%,85.4%,26.6%,105%,49.8%,71%,73.2%,66.9%
CNC(=O)c1c(NC(=O)c2ccc(C(C)(C)C)cc2)sc2c1CCC(=O)C2,-2.66% (active),14.6%,7.81% (active),-95.5% (active),40%,-45.9% (active),-14.3% (active),12.6%,1.79% (active),2.3% (active),-20.6% (active),15.7%,9.12% (active),-66.4% (active),0.618% (active),4.71% (active),-21.4% (active),24.2%,8.75% (active)
CCOc1cc(N)ccc1C(=O)NCCCN(CC)CC,102%,106%,98.5%,75.8%,108%,94.6%,95.2%,66.5%,-13.6% (active),26.3%,95.9%,118%,93.9%,109%,110%,96.5%,105%,99.1%,94.2%
C#CC[C@H](N)C(=O)O,110% [20 µM],106% [20 µM],98.2% [20 µM],86.1% [20 µM],87.7% [20 µM],107% [20 µM],91.1% [20 µM],105% [20 µM],98.6% [20 µM],102% [20 µM],106% [20 µM],99.2% [20 µM],93.2% [20 µM],107% [20 µM],105% [20 µM],106% [20 µM],111% [20 µM],111% [20 µM],108% [20 µM]
Cc1nn(Cc2ccccc2)cc1C(=O)Nc1sc2c(c1C(N)=O)CCC(=O)C2,74.5%,54.9%,15.5%,11.8%,15.5%,5.29% (active),5.49% (active),108%,9.5% (active),16.5%,-6.08% (active),20.3%,73.8%,-7.95% (active),116%,33.5%,9.48% (active),28.8%,72%
CC(C)n1nc(C#Cc2cccc3cc(-c4cccc(C(F)(F)F)c4)ncc23)c2c(N)ncnc21,42.8%,93.6%,86.1%,82%,85.1%,68.7%,86.8%,83.5%,39.5%,43.2%,57.1%,41.1%,86.1%,78.8%,91%,72%,91.2%,65.2%,82%
COC(=O)/C(=C\c1ccc(OC)cc1)C(=O)N1c2ccccc2Sc2ccccc21,35.5%,59.3%,71.1%,52.6%,92.9%,58.3%,29.4%,7.6% (active),43.1%,34.5%,54.4%,64.4%,75.1%,89.3%,91.7%,43.6%,24.5%,56.1%,16.4%
CN(CCCCCCCCNc1ccnc2ccccc12)Cc1ccc(-c2ccc(-c3ccc(C#N)cc3)s2)cc1,-63.9% (active),-14.3% (active),-78% (active),-92.4% (active),-50.1% (active),-93.6% (active),-86.5% (active),50.2%,-11.3% (active),-32.9% (active),-44.4% (active),-52.5% (active),-40.6% (active),-57.9% (active),-72.6% (active),-86.4% (active),-79.1% (active),-36.6% (active),-68.3% (active)
Cn1cc(Nc2nccc(-c3ccc(N4CCCC4)c(C#N)c3)n2)cn1,3.95% (active),57%,44.9%,31.9%,40.7%,26.7%,16.7%,48%,34%,17.2%,27.1%,47.3%,88%,53.7%,18.4%,25.3%,32.1%,32.5%,42.2%
C/C(=N\NC(=O)Cn1c(-c2ccc(S(C)(=O)=O)cc2)nc2cc(Cl)ccc21)c1ccc(Cl)cc1,91.1%,76.6%,84%,62.7%,101%,85.8%,74%,89.8%,76.2%,61.5%,76.4%,79.5%,91.2%,65.9%,81.3%,70.6%,79.7%,80.7%,86.7%
COc1ccc(Nc2ncc(Br)c(NCCCNC(=O)C3CCC3)n2)cc1,42.1%,37.2%,27.8%,-19.8% (active),5.53% (active),19.5%,0.899% (active),26.1%,17.2%,12.1%,40.1%,28.6%,31.1%,-0.243% (active),10.6%,14.5%,31.6%,-15.7% (active),47.4%
C[C@@H](C[C@H](CCOCc1cccnc1)c1ccccc1)c1cc2ccccc2o1,89.7%,94.2%,95.1%,75.9%,95.3%,93.1%,77.6%,101%,94.1%,84.1%,75%,88.6%,87.8%,81.6%,84.7%,83.8%,94%,85.1%,97.9%
c1ccc2c(c1)nc(-n1ccnc1)c1nc3ccccc3n12,88.7%,74.1%,52.6%,46.1%,72.4%,32.3%,56%,79.7%,78%,74.9%,77.9%,30.4%,82.4%,68%,21.5%,52.5%,78.1%,70.3%,49.2%
